According to PubChem BioAssay (Tox21):
Records with an inconclusive call do not appear. Active and inactive are the calls of the source. Unless noted, the call rests on the fitted dose curve; in most records, active means well fitted curve in the direction sought with a large enough effect in the repeat runs; inconclusive means weak or mixed curves; inactive means no such curve, though single readings can be large; an effect the other way counts as inactive or inconclusive.

Key:
[1] = A CellTox Green Cytotoxicity Assay to monitor cytotoxicity in HEK293 cells - 32 hour (AID 1224881); further: nearly all actives have a fitted effect of over 40% in size
Outline: (§1)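 Fluorescence from a DNA-binding dye excluded by viable cells was measured repeatedly in the same HEK293 wells (600 cells/well) during continuous compound exposure at 37 C. Each assay gives one read point: 0, 8, 16, 24, 32 or 40 h.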

[2] = A CellTox Green Cytotoxicity Assay to monitor cytotoxicity in HepG2 cells - 0 hour (AID 1224882); further: nearly all actives have a fitted effect of over 35% in size
Outline: (§2)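 Real-time cytotoxicity: fluorescence of a cell-impermeant cyanine dye binding DNA of dead HepG2 cells, measured repeatedly (0–40 h) during compound exposure at 37 C. Cells seeded 600/well with reagent, dosed after 5 h.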

[3] = A CellTox Green Cytotoxicity Assay to monitor cytotoxicity in HepG2 cells - 32 hour (AID 1224883); further: nearly all actives have a fitted effect of over 50% in size
Outline: as §2

[4] = A CellTox Green Cytotoxicity Assay to monitor cytotoxicity in HEK293 cells - 8 hour (AID 1224884); further: nearly all actives have a fitted effect of over 35% in size
Outline: as §1

[5] = qHTS RealTime-Glo MT Cell Viability Assay in HepG2 cells - 16 hour (AID 1224885); further: nearly all actives have a fitted effect of over 50% in size
Outline: (§3)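 Tox21 10K library screened in qHTS format on HepG2 cells carrying RealTime-Glo reagents. Compounds were added after a 5 h preincubation, and the luminescent signal from continuous culture was measured repeatedly during 40 h treatment.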

[6] = qHTS RealTime-Glo MT Cell Viability Assay in HEK293 cells - 8 hour (AID 1224887); further: top concentration of the series differs between compounds; nearly all actives have a fitted effect of over 50% in size
Outline: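 Luminescence, which tracks viable cell number through reduction of the prosubstrate to a NanoLuc substrate, was read over continuous 37 C culture. Cells (600/well) were premixed with reagent and rested 5 h before 23 nL of compound in DMSO was pinned.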

[7] = A CellTox Green Cytotoxicity Assay to monitor cytotoxicity in HEK293 cells - 16 hour (AID 1224888); further: nearly all actives have a fitted effect of over 35% in size
Outline: as §1

[8] = qHTS RealTime-Glo MT Cell Viability Assay in HepG2 cells - 0 hour (AID 1224889); further: nearly all actives have a fitted effect of over 50% in size
Outline: as §3

[9] = A CellTox Green Cytotoxicity Assay to monitor cytotoxicity in HepG2 cells - 8 hour (AID 1224890); further: nearly all actives have a fitted effect of over 45% in size
Outline: as §2

[10] = qHTS assay to identify small molecule antagonists of the estrogen receptor alpha (ER-alpha) signaling pathway using the BG1 cell line in the presence of 0.1 nM 17-beta-estradiol - cell viability counter screen (AID 1259241); further: nearly all actives have a fitted effect of over 40% in size
Outline: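 VM7Luc4E2, 4,000 cells/well, phenol red-free medium + 10% charcoal-stripped FBS; 24 hr plating; cpd + 0.1 nM E2 final, 22 hr 37C/5% CO2; CellTiter-Fluor 30 min, fluorescence.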

[11] = qHTS assay to identify small molecule antagonists of the androgen receptor (AR) signaling pathway using the MDA cell line in the presence of 0.5 nM R1881 - cell viability counter screen (AID 1259242); further: nearly all actives have a fitted effect of over 45% in size
Outline: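 Live-cell protease activity was measured by CellTiter-Fluor fluorescence after 30 min. Before that, MDA-kb2 MMTV-luciferase cells had 16 hr at 37C without CO2, exposed to test compounds and 0.5 nM R1881 final.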

[12] = biological target: Estrogen receptor (Homo sapiens) (UniProt P03372); test: qHTS assay to identify small molecule antagonists of the estrogen receptor alpha (ER-alpha) signaling pathway using the BG1 cell line in the presence of 0.1 nM 17-beta-estradiol (AID 1259244); further: nearly all actives have a fitted effect of over 50% in size
Outline: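 Luciferase luminescence (ONE-Glo, 30 min at room temperature) was read after 22 hr at 37C exposure to compounds plus 17beta-estradiol at 0.1 nM final. Cells were VM7Luc4E2 with endogenous ER-alpha and an ERE-driven luciferase, pre-cultured 5 days in hormone-depleted medium.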

[13] = qHTS assay to identify small molecule HDAC inhibitors (AID 1259364); further: top concentration of the series differs between compounds; nearly all actives have a fitted effect of over 45% in size
Outline: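 Luminescence read after 30 min room-temperature HDAC-Glo incubation measures cellular class I/II HDAC activity. Compounds were applied for 2 hr at 37 C to HCT-116 wild-type cells seeded the day before.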

[14] = qHTS assay to identify small molecule HDAC inhibitors - cell viability counter screen (AID 1259365)
Outline: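 Luminescence from CellTiter-Glo, developed 30min at room temperature, reports viability of wild-type HCT-116 cells treated 2hr with compounds at 37 C and 5% CO2 after overnight plating.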

[15] = qHTS assay to identify small molecule agonists of the sonic hedgehog signaling (Shh) pathway - cell viability counter screen (AID 1259366); further: nearly all actives have a fitted effect of over 50% in size
Outline: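 Cytotoxicity counter screen run in the same wells as the Shh reporter assay. NIH/3T3 cells carrying a Gli1 response element–driven luciferase were treated with DMSO-dissolved compounds for 24hr, and live-cell protease activity was measured with CellTiter-Fluor.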

[16] = qHTS assay to identify small molecule antagonists of the sonic hedgehog signaling (Shh) pathway - cell viability counter screen (AID 1259367); further: nearly all actives have a fitted effect of over 55% in size
Outline: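 Viability was read by CellTiter-Fluor fluorescence in the same wells, reagent added 23 hr into compound treatment and incubated 1 hr at 37C. The 3T3 Gli1-Luc reporter cells (2,000/well) received conditioned medium after compound and ran 24 hr.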

[17] = qHTS RealTime-Glo MT Cell Viability Assay in HEK293 cells - 24 hour (AID 1224886)
Outline: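 Luminescence generated by NanoLuc from substrate produced by living HEK293 cells served as the viability signal. Each value reflects the reading at its stated time point during continuous 40 h compound exposure at 37 C.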

[18] = biological target: Androgen receptor (Homo sapiens) (UniProt P10275); test: qHTS assay to identify small molecule antagonists of the androgen receptor (AR) signaling pathway using the MDA cell line in the presence of 0.5 nM R1881 (AID 1259243); further: nearly all actives have a fitted effect of over 50% in size
Outline: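 Luminescent reporter readout (ONE-Glo, 30 min, room temperature) after 16 hr co-treatment of MDA-kb2 cells with test compounds and 0.5 nM R1881 final, at 37C without CO2. The MMTV-driven luciferase responds to both AR and GR.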

[19] = qHTS assay to identify small molecule phospholipidosis (PLD) inducers (AID 1259344; active means well fitted curve in the direction sought with a large enough effect; an effect the other way counts as inactive or inconclusive)
Outline: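 Phospholipid accumulation was scored by imaging: fixed, Hoechst-counterstained HepG2 cells stained with LipidTOX Red after 24 h compound exposure at 37 C. Read-outs were pit count and pit intensity per well or per cell, with amiodarone and DMSO controls.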
On the % scale 0 is the no-effect control and ±100 the full control effect.

Estrogen receptor (Homo sapiens), sequence (P03372 whole entry, looked up): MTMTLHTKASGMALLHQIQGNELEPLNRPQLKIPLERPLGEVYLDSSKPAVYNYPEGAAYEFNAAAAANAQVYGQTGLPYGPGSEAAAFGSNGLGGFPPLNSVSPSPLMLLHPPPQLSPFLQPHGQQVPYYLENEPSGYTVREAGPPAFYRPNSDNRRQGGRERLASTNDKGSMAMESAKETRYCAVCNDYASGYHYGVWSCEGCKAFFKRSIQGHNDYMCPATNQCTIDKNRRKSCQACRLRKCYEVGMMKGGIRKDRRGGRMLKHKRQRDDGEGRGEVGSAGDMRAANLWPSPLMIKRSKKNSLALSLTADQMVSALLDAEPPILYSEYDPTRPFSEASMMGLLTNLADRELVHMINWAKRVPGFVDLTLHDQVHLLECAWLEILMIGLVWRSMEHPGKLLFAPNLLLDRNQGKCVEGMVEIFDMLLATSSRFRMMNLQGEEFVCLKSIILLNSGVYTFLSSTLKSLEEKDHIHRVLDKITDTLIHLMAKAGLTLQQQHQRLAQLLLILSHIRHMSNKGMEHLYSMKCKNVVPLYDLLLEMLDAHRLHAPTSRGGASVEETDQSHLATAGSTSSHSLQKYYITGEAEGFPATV
Androgen receptor (Homo sapiens), sequence (P10275 whole entry, looked up): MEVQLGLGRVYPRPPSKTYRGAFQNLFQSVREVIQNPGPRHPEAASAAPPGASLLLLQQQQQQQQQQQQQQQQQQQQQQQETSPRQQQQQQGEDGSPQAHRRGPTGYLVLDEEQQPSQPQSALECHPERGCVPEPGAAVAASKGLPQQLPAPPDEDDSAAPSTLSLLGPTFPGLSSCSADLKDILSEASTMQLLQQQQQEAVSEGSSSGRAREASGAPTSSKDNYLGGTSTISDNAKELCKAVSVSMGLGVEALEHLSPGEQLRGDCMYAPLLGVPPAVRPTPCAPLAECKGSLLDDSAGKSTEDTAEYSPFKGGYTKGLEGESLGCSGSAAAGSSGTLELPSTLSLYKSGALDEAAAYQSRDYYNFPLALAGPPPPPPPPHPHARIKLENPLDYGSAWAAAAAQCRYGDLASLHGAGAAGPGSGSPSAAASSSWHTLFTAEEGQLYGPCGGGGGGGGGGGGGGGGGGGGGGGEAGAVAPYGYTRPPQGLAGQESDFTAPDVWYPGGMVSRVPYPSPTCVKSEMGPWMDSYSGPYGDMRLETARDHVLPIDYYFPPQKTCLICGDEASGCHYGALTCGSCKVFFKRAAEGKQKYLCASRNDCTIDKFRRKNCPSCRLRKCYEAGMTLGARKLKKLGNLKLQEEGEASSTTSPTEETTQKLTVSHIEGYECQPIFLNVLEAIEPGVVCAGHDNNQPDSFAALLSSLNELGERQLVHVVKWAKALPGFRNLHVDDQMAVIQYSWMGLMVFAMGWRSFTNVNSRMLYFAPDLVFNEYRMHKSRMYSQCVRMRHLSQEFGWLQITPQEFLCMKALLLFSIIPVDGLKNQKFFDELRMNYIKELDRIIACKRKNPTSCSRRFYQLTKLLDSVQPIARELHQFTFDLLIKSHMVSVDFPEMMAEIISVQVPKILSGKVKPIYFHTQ

CC/C=C\CCOC(C)=O
inactive: Potency [1] | Potency [2] | Potency [3] | Potency [4] | Potency [5] | Potency [6] | Potency [7] | Potency [8] | Potency [9] | outcome [10] | Potency [11] | outcome [12] | Potency [13] | outcome [14] | Potency [15] | Potency [16]

CS(=O)(=O)O
inactive: Potency [1] | Potency [2] | Potency [3] | Potency [4] | Potency [5] | Potency [17] | Potency [6] | Potency [7] | Potency [9] | outcome [10] | Potency [11] | Potency [18] | outcome [12] | Potency [13] | outcome [14] | Potency [15] | Potency [16]

O=C(O)CN(CCOCCOCCN(CC(=O)O)CC(=O)O)CC(=O)O
inactive: cytotoxicity increase [1] 6.54% [at 0.29 µM] | cytotoxicity [2] -19.1% [at 0.29 µM] | cytotoxicity increase [3] -22.8% [at 0.29 µM] | cytotoxicity increase [4] 1.88% [at 0.29 µM] | activity change, negative = cytotoxic [5] 0.683% [at 0.29 µM] | activity change, negative = cytotoxicity [17] -2.79% [at 0.29 µM] | activity change, negative = cytotoxicity [6] 1.96% [at 0.29 µM] | activity change [7] 1.33% [at 0.29 µM, active compounds read high] | activity change, negative = cytotoxicity [8] -0.153% [at 0.29 µM] | cytotoxicity increase [9] -22.5% [at 0.29 µM] | activity change, negative = cytotoxicity [10] -0.0206% [at 0.349 µM] | viability change, negative = cytotoxic [11] 4.56% [at 0.349 µM] | activity change, negative = inhibition [13] -0.631% [at 0.349 µM] | activity change, negative = cytotoxicity [14] 5.24% [at 0.349 µM] | viability change, negative = cytotoxic [15] -0.116% [at 0.349 µM] | viability change, negative = cytotoxic [16] 0.536% [at 0.349 µM]

N[C@@H](C(=O)N[C@@H]1C(=O)N2C(C(=O)O)=C(Cl)CS[C@H]12)c1ccccc1
inactive: cytotoxicity increase [1] -0.855% [at 6.97 µM] | cytotoxicity [2] -11.9% [at 6.97 µM] | cytotoxicity increase [3] -17.5% [at 6.97 µM] | cytotoxicity increase [4] 0.155% [at 6.97 µM] | activity change, negative = cytotoxic [5] 1.78% [at 6.97 µM] | activity change, negative = cytotoxicity [17] 7.93% [at 6.97 µM] | activity change [7] 1.42% [at 6.97 µM, active compounds read high] | activity change, negative = cytotoxicity [8] 1.57% [at 6.97 µM] | cytotoxicity increase [9] -13.7% [at 6.97 µM] | activity change, negative = cytotoxicity [10] 0.43% [at 8.39 µM] | viability change, negative = cytotoxic [11] 4.33% [at 8.39 µM] | activity change, negative = inhibition [12] 7.81% [at 8.39 µM] | Potency [19] | activity change, negative = inhibition [13] 5.64% [at 8.39 µM] | activity change, negative = cytotoxicity [14] -0.59% [at 8.39 µM] | viability change, negative = cytotoxic [15] 1.34% [at 8.39 µM] | viability change, negative = cytotoxic [16] 3.69% [at 8.39 µM]

C1CN(CCOCCN2CCOCC2)CCO1
inactive: Potency [1] | Potency [2] | Potency [4] | Potency [5] | Potency [17] | Potency [6] | Potency [7] | Potency [9] | outcome [10] | Potency [11] | outcome [12] | Potency [13] | outcome [14] | Potency [15] | Potency [16]

OC1CCCCC1c1ccccc1 (configuration not stated)
inactive: Potency [2] | Potency [3] | Potency [4] | Potency [5] | Potency [17] | Potency [6] | Potency [7] | Potency [9] | outcome [10] | Potency [11] | Potency [18] | outcome [12] | Potency [13] | outcome [14] | Potency [15] | Potency [16]
